# Measurements reported in PubChem BioAssay AID1159580 (chemical genetic matrix, 2015).
# Values joined by “and” are separate entries in the source; they are usually repeats but may differ in a detail not shown here. Equal entries are not always repeated. The whole screen tested about 5,500 compounds, of which about 2,000 (36%) were called active. Roughly 18% stayed inconclusive and do not appear here. Rule as the data show it: active = normalized growth mostly below about 0.91 (no sharp cut-off); inconclusive = no clear call, values can overlap the other calls; inactive = mostly above about 0.92. The list shows a part of the results.
# Assay: chemical genetic growth profiling, strain panel (AID 1159580);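 also: tested at 20 µM; growth read once vehicle control cultures reached saturation at 30 °C; 1 = growth at the plate median or of vehicle wells; lower values mean less growth of the strain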
# Conditions: growth OD
structure (smiles),measurement,setting,value
COc1ccc2c(=O)c(OC)c(-c3ccccc3)oc2c1,normalized growth,"S. cerevisiae deletion strains, locus YBR021W, strain FUR4, stronger effect = lower value",0.758 (active)
same,normalized growth,"S. cerevisiae deletion strains, locus YBR229C, strain ROT2, stronger effect = lower value",0.966 (inactive)
same,normalized growth,"S. cerevisiae deletion strains, locus YCL029C, strain bik1, stronger effect = lower value",0.945 (inactive)
same,normalized growth,"S. cerevisiae deletion strains, locus YDL035C, strain GPR1, stronger effect = lower value",0.83 (active)
same,normalized growth,"S. cerevisiae deletion strains, locus YDL074C, strain BRE1, stronger effect = lower value",0.713 (active)
same,normalized growth,"S. cerevisiae deletion strains, locus YDL101C, strain DUN1, stronger effect = lower value",0.855 (active)
same,normalized growth,"S. cerevisiae deletion strains, locus YDL185W, strain tfp1, stronger effect = lower value",0.951 (inactive)
same,normalized growth,"S. cerevisiae deletion strains, locus YDL192W, strain arf1, stronger effect = lower value",0.829 (active)
same,normalized growth,"S. cerevisiae deletion strains, locus YDR101C, strain arx1, stronger effect = lower value",0.855 (active)
same,normalized growth,"S. cerevisiae deletion strains, locus YDR162C, strain NBP2, stronger effect = lower value",0.68 (active)
same,normalized growth,"S. cerevisiae deletion strains, locus YDR318W, strain mcm21, stronger effect = lower value",0.863 (active)
same,normalized growth,"S. cerevisiae deletion strains, locus YDR388W, stronger effect = lower value",0.929 (inactive)
same,normalized growth,"S. cerevisiae deletion strains, locus YDR502C, strain sam2, stronger effect = lower value",0.836 (active)
same,normalized growth,"S. cerevisiae deletion strains, locus YEL061C, strain CIN8, stronger effect = lower value",0.891 (active)
same,normalized growth,"S. cerevisiae deletion strains, locus YER110C, stronger effect = lower value",0.932 (inactive)
same,normalized growth,"S. cerevisiae deletion strains, locus YER155C, strain BEM2, stronger effect = lower value",0.893 (active)
same,normalized growth,"S. cerevisiae deletion strains, locus YER167W, strain BCK2, stronger effect = lower value",0.858 (active)
same,normalized growth,"S. cerevisiae deletion strains, locus YGL078C, strain dbp3, stronger effect = lower value",0.939 (inactive)
same,normalized growth,"S. cerevisiae deletion strains, locus YGL086W, strain mad1, stronger effect = lower value",0.867 (active)
same,normalized growth,"S. cerevisiae deletion strains, locus YGL248W, strain PDE1, stronger effect = lower value",0.831 (active)
same,normalized growth,"S. cerevisiae deletion strains, locus YGR078C, strain PAC10, stronger effect = lower value",0.743 (active)
same,normalized growth,"S. cerevisiae deletion strains, locus YGR135W, strain pre9, stronger effect = lower value",0.754 (active)
same,normalized growth,"S. cerevisiae deletion strains, locus YGR229C, strain SMI1, stronger effect = lower value",0.477 (active)
same,normalized growth,"S. cerevisiae deletion strains, locus YGR252W, strain gcn5, stronger effect = lower value",0.582 (active)
same,normalized growth,"S. cerevisiae deletion strains, locus YHR030C, strain SLT2, stronger effect = lower value",0.646 (active) and 0.936 (inactive)
same,normalized growth,"S. cerevisiae deletion strains, locus YHR079C, strain IRE1 (second series), stronger effect = lower value",0.943 (inactive)
same,normalized growth,"S. cerevisiae deletion strains, locus YHR079C, strain IRE1, stronger effect = lower value",0.925 (inactive)
same,normalized growth,"S. cerevisiae deletion strains, locus YHR094C, strain hxt1, stronger effect = lower value",0.977 (inactive)
same,normalized growth,"S. cerevisiae deletion strains, locus YHR129C, strain ARP1, stronger effect = lower value",0.858 (active)
same,normalized growth,"S. cerevisiae deletion strains, locus YHR200W, strain rpn10, stronger effect = lower value",0.892 (active)
same,normalized growth,"S. cerevisiae deletion strains, locus YIL066C, strain RNR3, stronger effect = lower value",0.771 (active)
same,normalized growth,"S. cerevisiae deletion strains, locus YIL073C, strain SPO22, stronger effect = lower value",0.862 (inactive)
same,normalized growth,"S. cerevisiae deletion strains, locus YIL125W, strain kgd1, stronger effect = lower value",0.975 (inactive)
same,normalized growth,"S. cerevisiae deletion strains, locus YIR030C, strain dcg1, stronger effect = lower value",0.928 (inactive)
same,normalized growth,"S. cerevisiae deletion strains, locus YJL095W, strain BCK1, stronger effect = lower value",0.454 (active) and 0.941 (inactive)
same,normalized growth,"S. cerevisiae deletion strains, locus YJL134W, strain LCB3, stronger effect = lower value",0.951 (inactive)
same,normalized growth,"S. cerevisiae deletion strains, locus YJL168C, strain set2, stronger effect = lower value",0.97 (inactive)
same,normalized growth,"S. cerevisiae deletion strains, locus YJL187C, strain SWE1 (second series), stronger effect = lower value",0.859 (active)
same,normalized growth,"S. cerevisiae deletion strains, locus YJR043C, strain POL32, stronger effect = lower value",0.797 (active)
same,normalized growth,"S. cerevisiae deletion strains, locus YJR066W, strain TOR1, stronger effect = lower value",0.867 (inactive)
same,normalized growth,"S. cerevisiae deletion strains, locus YJR075W, strain HOC1, stronger effect = lower value",0.89 (inactive)
same,normalized growth,"S. cerevisiae deletion strains, locus YKL009W, strain mrt4, stronger effect = lower value",0.901 (inactive)
same,normalized growth,"S. cerevisiae deletion strains, locus YKL068W, stronger effect = lower value",0.975 (inactive)
same,normalized growth,"S. cerevisiae deletion strains, locus YKL085W, strain MDH1 (second series), stronger effect = lower value",0.974 (inactive)
same,normalized growth,"S. cerevisiae deletion strains, locus YKL085W, strain MDH1, stronger effect = lower value",0.974 (inactive)
same,normalized growth,"S. cerevisiae deletion strains, locus YKL190W, strain CNB1, stronger effect = lower value",0.923 (inactive)
same,normalized growth,"S. cerevisiae deletion strains, locus YKR001C, strain vps1, stronger effect = lower value",0.848 (active)
same,normalized growth,"S. cerevisiae deletion strains, locus YLR039C, strain RIC1, stronger effect = lower value",0.906 (inactive)
same,normalized growth,"S. cerevisiae deletion strains, locus YLR058C, strain SHM2, stronger effect = lower value",0.888 (active)
same,normalized growth,"S. cerevisiae deletion strains, locus YLR102C, strain apc9, stronger effect = lower value",0.95 (inactive)
same,normalized growth,"S. cerevisiae deletion strains, locus YLR113W, strain HOG1, stronger effect = lower value",0.931 (inactive)
same,normalized growth,"S. cerevisiae deletion strains, locus YLR262C, strain YPT6, stronger effect = lower value",0.901 (inactive)
same,normalized growth,"S. cerevisiae deletion strains, locus YLR268W, strain sec22, stronger effect = lower value",0.866 (active)
same,normalized growth,"S. cerevisiae deletion strains, locus YLR330W, strain CHS5, stronger effect = lower value",0.752 (active)
same,normalized growth,"S. cerevisiae deletion strains, locus YLR342W, strain FKS1 (second series), stronger effect = lower value",0.723 (active)
same,normalized growth,"S. cerevisiae deletion strains, locus YLR371W, strain rom2, stronger effect = lower value",0.794 (active)
same,normalized growth,"S. cerevisiae deletion strains, locus YLR418C, strain cdc73, stronger effect = lower value",0.532 (active)
same,normalized growth,"S. cerevisiae deletion strains, locus YML016C, strain PPZ1, stronger effect = lower value",0.947 (inactive)
same,normalized growth,"S. cerevisiae deletion strains, locus YML032C, strain rad52, stronger effect = lower value",0.723 (active)
same,normalized growth,"S. cerevisiae deletion strains, locus YML124C, strain tub3, stronger effect = lower value",0.941 (inactive)
same,normalized growth,"S. cerevisiae deletion strains, locus YMR078C, strain ctf18, stronger effect = lower value",0.893 (active)
same,normalized growth,"S. cerevisiae deletion strains, locus YMR223W, strain ubp8, stronger effect = lower value",0.845 (active)
same,normalized growth,"S. cerevisiae deletion strains, locus YMR263W, strain SAP30, stronger effect = lower value",0.845 (active)
same,normalized growth,"S. cerevisiae deletion strains, locus YMR307W, strain GAS1, stronger effect = lower value",0.658 (inactive)
same,normalized growth,"S. cerevisiae deletion strains, locus YNL067W, strain RPL9B, stronger effect = lower value",0.856 (active)
same,normalized growth,"S. cerevisiae deletion strains, locus YNL183C, strain NPR1, stronger effect = lower value",0.916 (inactive)
same,normalized growth,"S. cerevisiae deletion strains, locus YNL233W, strain BNI4, stronger effect = lower value",0.717 (active)
same,normalized growth,"S. cerevisiae deletion strains, locus YNL250W, strain rad50, stronger effect = lower value",0.969 (inactive)
same,normalized growth,"S. cerevisiae deletion strains, locus YNL271C, strain bni1, stronger effect = lower value",0.921 (inactive)
same,normalized growth,"S. cerevisiae deletion strains, locus YNL298W, strain CLA4, stronger effect = lower value",0.894 (active)
same,normalized growth,"S. cerevisiae deletion strains, locus YNL307C, strain MCK1, stronger effect = lower value",0.676 (active)
same,normalized growth,"S. cerevisiae deletion strains, locus YNL322C, strain KRE1, stronger effect = lower value",0.95 (inactive)
same,normalized growth,"S. cerevisiae deletion strains, locus YNR052C, strain pop2, stronger effect = lower value",0.882 (active)
same,normalized growth,"S. cerevisiae deletion strains, locus YOL006C, strain TOP1, stronger effect = lower value",0.396 (active)
same,normalized growth,"S. cerevisiae deletion strains, locus YOL012C, strain htz1",0.856 (inactive)
same,normalized growth,"S. cerevisiae deletion strains, locus YOL147C, strain pex11, stronger effect = lower value",0.904 (active)
same,normalized growth,"S. cerevisiae deletion strains, locus YOR061W, strain CKA2, stronger effect = lower value",0.942 (inactive)
same,normalized growth,"S. cerevisiae deletion strains, locus YOR069W, strain VPS5, stronger effect = lower value",0.909 (active)
same,normalized growth,"S. cerevisiae deletion strains, locus YOR136W, strain idh2, stronger effect = lower value",0.95 (inactive)
same,normalized growth,"S. cerevisiae deletion strains, locus YOR144C, strain elg1, stronger effect = lower value",0.924 (active)
same,normalized growth,"S. cerevisiae deletion strains, locus YOR184W, strain ser1, stronger effect = lower value",0.622 (active)
same,normalized growth,"S. cerevisiae deletion strains, locus YOR231W, strain MKK1, stronger effect = lower value",0.921 (inactive)
same,normalized growth,"S. cerevisiae deletion strains, locus YOR316C, strain cot1, stronger effect = lower value",0.953 (inactive)
same,normalized growth,"S. cerevisiae deletion strains, locus YPL055C, strain LGE1, stronger effect = lower value",0.752 (active)
same,normalized growth,"S. cerevisiae deletion strains, locus YPL256C, strain CLN2, stronger effect = lower value",0.932 (inactive)
same,normalized growth,"S. cerevisiae deletion strains, locus YPR119W, strain clb2, stronger effect = lower value",0.936 (inactive)
same,normalized growth,"S. cerevisiae deletion strains, locus YPR141C, strain kar3, stronger effect = lower value",0.978 (inactive)
same,normalized growth,"S. cerevisiae deletion strains, locus YPR163C, strain tif3, stronger effect = lower value",0.853 (active)
same,normalized growth,"S. cerevisiae deletion strains, locus YPR167C, strain met16, stronger effect = lower value",0.901 (active)
same,normalized growth,"S. cerevisiae deletion strains, strain wtn01, stronger effect = lower value",0.887 (active)
same,normalized growth,"S. cerevisiae strains, strain wild type, stronger effect = lower value",0.884 (active)
